ERAP1 HTS inh – human ERAP1 aminopeptidase inhibitors, primary screen, biochemical, single point, plate reader; Endoplasmic reticulum aminopeptidase 1 (Homo sapiens), Q9NZ08; recombinant ERAP1, Leu-AMC fluorescence, 60 min; inhibition, % at 10.7 µM; hit rate 0.15% among 340,000; AID 652197, 2013;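 active = mean replicate inhibition of at least 30%, or all replicates individually reaching that 30% level; inactive = mean below 30% and not every replicate reaching it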;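 note: 0% = neutral control wells and 100% = L-leucinethiol positive control wells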
SIRT5 block – SIRT5 desuccinylase inhibitors, primary screen, biochemical, fluorescence imaging, single point, set 5. AID 652115, 2013. hit rate 1.1% among 330,000. NAD-dependent protein deacylase sirtuin-5, mitochondrial (Homo sapiens), Q9NXA8. inhibition, % at 15 µM. Purified SirT5, succinyl-peptide AMC, trypsin-coupled fluorescence; in the data active = inhibition above about 15%
FGF22 binding-1 – binders of human FGF22 protein, primary screen, FGF22 synaptogenesis inhibitor project, biophysical, thermal shift, single point. Fibroblast growth factor 22 (Homo sapiens), Q9HCT0. recombinant FGF22 thermal shift, SYPRO orange fluorescence; percent of sucrose octasulfate shift, DMSO zero. activity (Tm shift, normalised), % at 9.99 µM. hit rate 1.5% among 340,000;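 active = mean Tm shift, scaled 0 neutral to 100 positive control, at about 1.3% or above, every replicate too, limit read from the data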
Target sequence (Q9HCT0 whole entry, looked up): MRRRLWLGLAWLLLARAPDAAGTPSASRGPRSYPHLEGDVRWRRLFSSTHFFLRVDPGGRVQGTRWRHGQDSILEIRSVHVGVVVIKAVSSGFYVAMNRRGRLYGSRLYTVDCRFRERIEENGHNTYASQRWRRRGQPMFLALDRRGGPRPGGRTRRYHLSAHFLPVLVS
CASP6 VEID inh – human caspase-6 inhibitors, primary screen, biochemical, VEID-R110 fluorescence, single point, set 2 | inhibition, % at 12.5 µM | hit rate 0.53% among 350,000 | AID 686996, 2013 | P55212 | purified caspase-6, Z-VEID-R110 cleavage fluorescence;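 active = mean inhibition across replicates at least about 35%, with every replicate also reaching that limit, limit read from the data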;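 note: 0% = median of neutral control wells and 100% = no fluorescence left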
Target sequence (P55212 24-179 limits assumed): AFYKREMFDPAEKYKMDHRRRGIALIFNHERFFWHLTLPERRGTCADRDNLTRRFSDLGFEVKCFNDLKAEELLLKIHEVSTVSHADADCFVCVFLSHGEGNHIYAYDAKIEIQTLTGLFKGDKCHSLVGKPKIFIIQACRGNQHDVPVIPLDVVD
Target sequence (P55212 194-293 limits assumed): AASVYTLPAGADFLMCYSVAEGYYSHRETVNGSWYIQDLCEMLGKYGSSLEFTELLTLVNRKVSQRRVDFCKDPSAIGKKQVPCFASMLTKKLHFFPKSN
FGF22 binding-2 – binders of human FGF22 protein, dose response, FGF22 synaptogenesis inhibitor project, biophysical, thermal shift, cherry-pick retest | shares compounds with FGF22 binding-1 | recombinant FGF22 thermal shift, SYPRO orange fluorescence | thermal shift activity, °C (ΔTm) at 38 µM | hit rate 2% among 1,000 | AID 720646, 2013;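 active = fitted rise in melting shift crosses a set limit at or below the top valid dose tested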
SYPRO no-protein – compound-only thermal shift signal without protein, dose response, artefact control for FGF22 binder project, biochemical, cherry-picked samples, RT-PCR instrument. shares compounds with FGF22 binding-1. hit rate 2% among 1,000. compound-only SYPRO orange thermal shift counter-screen, no protein. AID 743019, 2013. AC50, µM (highest dose often 38 µM);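 active = rising signal whose fitted curve reaches the 0.54 level within the top valid dose, showing a melting point, actives reach about 13 µM in these data; inactive = the rest, including activity in the opposite direction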; note: value is where the raw curve crosses a fixed level and not half-maximal
An asterisk follows results filed as active; [ ] = dose if it differs, or a comment. In the library only some 3.1% were active in any assay of this set; here they are far more common.

Cc1ccc(Cl)cc1N1CCN(C(=O)Cc2c(C(=O)O)[nH]c3ccc(Cl)cc23)CC1 was read as ERAP1 HTS inh -2.2, SIRT5 block 0.5, FGF22 binding-1 7.4*, CASP6 VEID inh 12.5, FGF22 binding-2 0.225 and SYPRO no-protein inactive.
Screening C[C@@H]1CN([C@@H](C)CO)C(=O)c2cccc(NS(=O)(=O)c3ccc(F)cc3)c2O[C@@H]1CN(C)C(=O)Nc1cccc2ccccc12 returned ERAP1 HTS inh -1.6, SIRT5 block 2.7, FGF22 binding-1 -1.2 and CASP6 VEID inh -2.0.
Screening CCNC(=O)C[C@H]1CC[C@H]2[C@@H](COc3ccc(NC(=O)Nc4ccccc4F)cc3C(=O)N2C)O1 returned ERAP1 HTS inh -5.4, SIRT5 block 2.0, FGF22 binding-1 -0.1 and CASP6 VEID inh 2.0.
`C/C=C/c1ccc2c(c1)O[C@@H](CN(C)C(=O)Nc1cccc(F)c1)[C@@H](C)CN([C@@H](C)CO)S2(=O)=O` gave ERAP1 HTS inh 1.1, SIRT5 block 3.7, FGF22 binding-1 1.5*, CASP6 VEID inh 0.5, FGF22 binding-2 -0.824[42 µM] and SYPRO no-protein inactive.
`CNC[C@H]1Oc2ccc(NC(=O)Cc3cn(C)c4ccccc34)cc2C(=O)N([C@H](C)CO)C[C@H]1C` gave ERAP1 HTS inh 0.1, SIRT5 block 2.4, FGF22 binding-1 3.7*, CASP6 VEID inh -2.9 and SYPRO no-protein inactive.
`CO[C@@H]1CN(C)C(=O)c2ccc(NS(=O)(=O)c3cn(C)cn3)cc2OC[C@H](C)N(Cc2cccc(F)c2)C[C@@H]1C` gave ERAP1 HTS inh 0.4, SIRT5 block 5.4, FGF22 binding-1 -0.5 and CASP6 VEID inh -0.4.
For CCN1C(=O)[C@H]2[C@@H](c3ccc(OC)cc3)N[C@]3(CCCN(Cc4cccn4C)C3=O)[C@H]2C1=O the results were ERAP1 HTS inh -1.7, SIRT5 block -1.7, FGF22 binding-1 0.2 and CASP6 VEID inh 5.6.
`Cc1nccn1CC1CCc2c(c3ccccc3n2C)C1=O` (stereo not given) gave ERAP1 HTS inh -0.4, SIRT5 block 1.5, FGF22 binding-1 -0.2 and CASP6 VEID inh 1.3.
For C[C@H]1CN([C@@H](C)CO)C(=O)c2cc(/C=C/c3ccccc3)cnc2O[C@@H]1CN(C)C the results were ERAP1 HTS inh 1.9, SIRT5 block -11.1, FGF22 binding-1 0.0 and CASP6 VEID inh -1.1.
Screening N#C[C@H]1[C@H](c2ccccc2C2=CCCCC2)[C@H](CO)N1C(=O)NC1CCCCC1 returned ERAP1 HTS inh 3.1, SIRT5 block 4.2 and CASP6 VEID inh -2.1.
`O=C(N[C@@H]1CC[C@@H](CCn2cc(-c3ccccn3)nn2)O[C@@H]1CO)c1ccncc1` gave ERAP1 HTS inh 0.9, SIRT5 block -0.4, FGF22 binding-1 -0.2 and CASP6 VEID inh 0.6.
For O=C(CSc1ccccc1)NC(=O)NCc1ccccc1 the results were ERAP1 HTS inh -4.0, FGF22 binding-1 0.0 and CASP6 VEID inh -7.9.
`O=C(Nc1ccc(F)c(Cl)c1)C1CCCN(C2=NS(=O)(=O)c3ccccc32)C1` (stereo not given) gave ERAP1 HTS inh -2.7, SIRT5 block -1.2, FGF22 binding-1 30.8*, CASP6 VEID inh -2.5, FGF22 binding-2 0.254 and SYPRO no-protein inactive.
COc1ccc(/C=N/NC(=O)c2ccc(NS(=O)(=O)c3cccs3)cc2)cc1 was read as ERAP1 HTS inh 2.3, SIRT5 block 5.5, FGF22 binding-1 1.7*, CASP6 VEID inh 3.9, FGF22 binding-2 -0.093 and SYPRO no-protein inactive.
`Cc1nc(C)c(C(=O)Nc2cccc(F)c2)s1` gave ERAP1 HTS inh 1.3, SIRT5 block 0.6, FGF22 binding-1 -0.3 and CASP6 VEID inh -0.5.
`Cc1ccccc1C(=O)NCC(=O)NNC(=O)CCN1CCN(c2ccccc2)CC1` gave ERAP1 HTS inh -2.9, SIRT5 block 0.7, FGF22 binding-1 0.0 and CASP6 VEID inh -1.1.
`CC(C)CC#Cc1ccc2c(c1)O[C@@H](CN(C)S(C)(=O)=O)[C@@H](C)CN([C@@H](C)CO)S2(=O)=O` gave ERAP1 HTS inh -0.9, SIRT5 block -0.4, FGF22 binding-1 0.0 and CASP6 VEID inh 1.6.
Screening O=C(NCC[C@H]1CC[C@H](NC(=O)C2CCOCC2)[C@@H](CO)O1)Nc1ccc(Cl)cc1 returned ERAP1 HTS inh 0.3, SIRT5 block -2.7, FGF22 binding-1 1.5*, CASP6 VEID inh -0.1, FGF22 binding-2 -0.047 and SYPRO no-protein inactive.
Screening O=C(CCc1c[nH]c2ccccc12)Nc1ccc(Nc2ccncc2)cc1 returned ERAP1 HTS inh 0.5, FGF22 binding-1 1.0 and CASP6 VEID inh -26.4.
Screening O=C(Nc1cc(F)ccc1F)N1CC(=O)N2[C@H](C1)[C@H](c1ccc(-c3cccc(F)c3)cc1)[C@@H]2CO returned ERAP1 HTS inh -0.9, SIRT5 block 3.4 and CASP6 VEID inh 0.9.
`COCC(=O)Nc1ccc2c(c1)[C@@H]1C[C@@H](CC(=O)NCc3ccccn3)O[C@@H](CO)[C@@H]1O2` gave ERAP1 HTS inh 2.7, SIRT5 block 1.7, FGF22 binding-1 1.3*, CASP6 VEID inh 2.0, FGF22 binding-2 0.018[42 µM] and SYPRO no-protein inactive.
For CC(C)(C)NC(=O)N1CCC(CO)(Cc2ccccc2Cl)CC1 the results were ERAP1 HTS inh 8.1, SIRT5 block -0.7, FGF22 binding-1 1.5*, CASP6 VEID inh -4.4, FGF22 binding-2 -0.031 and SYPRO no-protein inactive.
CC(=O)c1ccc(S(=O)(=O)N2CCN(CC(=O)Nc3ccc(Cl)c([N+](=O)[O-])c3)CC2)cc1 was read as ERAP1 HTS inh -6.3, SIRT5 block -2.0, FGF22 binding-1 2.6*, CASP6 VEID inh 0.0, FGF22 binding-2 0.023 and SYPRO no-protein inactive.
CCCNC(=O)[C@@H]1[C@@H](CO)[C@@H]2Cn3c(cccc3=O)[C@H]1N2Cc1cc(F)ccc1F was read as ERAP1 HTS inh -1.1, SIRT5 block -1.4, FGF22 binding-1 -0.1 and CASP6 VEID inh 2.5.
For C/C=C/c1ccc2c(c1)O[C@H](CN(C)C(=O)Nc1cc(F)ccc1F)[C@H](C)CN([C@H](C)CO)S2(=O)=O the results were ERAP1 HTS inh 0.6, SIRT5 block 6.4, FGF22 binding-1 1.2*, CASP6 VEID inh -2.8, FGF22 binding-2 0.026[42 µM] and SYPRO no-protein inactive.
O=C(Cn1cc(COc2ccc(Br)cc2[N+](=O)[O-])nn1)c1ccc(O)cc1 was read as ERAP1 HTS inh 1.4, SIRT5 block 0.4, FGF22 binding-1 1.7*, CASP6 VEID inh 12.6, FGF22 binding-2 -0.002 and SYPRO no-protein inactive.

Screening data: PubChem, Broad Institute
